Results filed as inconclusive are left out. Values without a mark were called inactive. Active and inactive are the calls of the source. Calls come from the whole dose curve; as a rule, active = well fitted cell-killing curve with a large enough effect; inconclusive = small, poorly fitted or top-dose-only effect; inactive = flat fitted curve, though single readings scatter.
Assay: HBEC Cell Viability Secondary Assay for qHTS Assay for Epigenetic Modulators
Conditions: HBEC normal bronchial cells viability, ATP luminescence, 72 h; series mostly up to 46.1 µM; activity change, negative = viability loss: at the top concentration
From the text: NIH Molecular Libraries Screening Centers Network [MLSCN] NIH Chemical Genomics Center [NCGC] MLSCN Grant: 1 X01 MH079860-01 Assay Provider: Elisabeth D. Martinez, University of Texas SW Medical Center NCGC Assay Overview: This secondary assay characterizes selected actives identified in the qHTS of the Locus Derepression (LDR) assay (PubChem AID 1865). The LDR assay detects the derepression of a GFP reporter that is stably integrated in a region of the genome of murine c127i mammary cells that is presumably silenced. Compounds that cause derepression of the locus to express GFP are identified by enumerating GFP positive cells using a laser-scanning microplate cytometer. Selected LDR actives were assayed for killing of HBEC, a patient-derived normal bronchial epithelial line matched to HCC4017 (Pubchem AID XXX), a nonsmall cell lung carcinoma line from the same patient. The HBEC line assays the cytoxicity of test compounds on normal lung cells. Cell viability was measured using a luminescence-based detection reagent that measures cellular ATP levels.
NCGC Assay Protocol Summary HBEC cells were seeded at 125 cells/5 uL/well in white, solid bottom, 1536 well plates (Greiner). After 16-hour incubation at 37deg C and 5% CO2, 23 nL of compound were transferred into the assay plate via a pin tool. Plates were incubated 72 hours at 37deg C and 5% CO2, then 3.5 uL/well CellTiter-Glo(R) (Promega) detection reagent was added, plates were incubated at ambient temperature for 10 minutes and luminescence was measured by a ViewLux (Perkin Elmer) reader. For further details, see Johnson, RL, Huang, W, Jadhav, A, Austin, CP, Inglese, J, Martinez, ED (2008). A quantitative high-throughput screen identifies potential epigenetic modulators of gene expression. Anal Biochem 375: 237-48. […]

Row | Structure (SMILES) | Potency | activity change, negative = viability loss
1 | COc1ccc(C(=O)/C=C/Sc2nc3ccccc3o2)cc1 | 3.15 µM (active) | –
2 | S=C(Nc1ccccc1)c1ccccn1 | – | -0.455%
3 | N=c1n(CC(=O)c2ccc([N+](=O)[O-])cc2)c2ccccc2n1Cc1ccccc1Cl | 11.2 µM (active) | –
4 | COc1ccccc1OCC(=O)N/N=C/C=C/c1ccc([N+](=O)[O-])o1 | 9.96 µM (active) | –
5 | COc1ccc2c(C)cc(SCC(=O)N(C)C3CCS(=O)(=O)C3)nc2c1 (stereo unspecified) | – | -9.91%
6 | CCOn1c(=O)c[n+]([O-])c2ccccc21 | – | 3.63%
7 | CCC(=O)N1CCN(c2ccc(NC(=O)c3ccc([N+](=O)[O-])o3)cc2Cl)CC1 | 0.705 µM (active) | –
8 | CCN(CC)CCCNC(=O)CSc1c2c(nc3cc(Cl)ccc13)CCCC2 | 19.9 µM (active) | –
9 | NC(=S)N/N=C/c1ncc(C(F)(F)F)cc1Cl | 6.28 µM (active) | –
10 | O=C(NN1C(=O)c2ccccc2NC1c1ccc([N+](=O)[O-])o1)c1ccc([N+](=O)[O-])cc1 (stereo unspecified) | 3.97 µM (active) | –
11 | O=C(N/N=C/c1ccccn1)c1cc(-c2ccc(Cl)cc2)nc2ccccc12 | 7.05 µM (active) | –
12 | O=C(CSc1cccc[n+]1[O-])c1ccccc1Br | – | 11.3%
13 | O=C1C=C(Nc2ccc(Cl)cc2)C(=O)N1c1ccc(Cl)cc1 | – | -5.04%
14 | CN(C)S(=O)(=O)c1cccc(NC(=S)N/N=C/c2ccco2)c1 | – | 3.62%
15 | CC1=C/C(=N\NC(=S)Nc2cccnc2)CC(C)(C)C1 | 9.96 µM (active) | –
16 | CCCC(=O)N1CCN(c2ccc(NC(=O)c3ccc([N+](=O)[O-])o3)cc2Cl)CC1 | 0.705 µM (active) | –

Row | Structure (SMILES) | Potency | activity change, negative = viability loss
17 | COc1nc(Nc2nc3ccccc3c(=O)[nH]2)nc2ccc(C)cc12 | 3.15 µM (active) | –
18 | COc1ccc2c(C)nc(Nc3nc(-c4ccccc4)cc(=O)[nH]3)nc2c1 | 8.88 µM (active) | –
19 | C/C=C/c1ccc(OCC(=O)OCC(=O)NC2CC2)c(OC)c1 | – | -4.48%
20 | CCc1nnc(NC(=O)c2cccc(C(=O)Nc3nnc(CC)s3)n2)s1 | 0.705 µM (active) | –
21 | C(=N\Nc1nc(-c2ccccn2)nc2ccccc12)/c1ccccc1 | 3.15 µM (active) | –
22 | CCOc1ccc(NC(=O)c2nc(S(=O)(=O)Cc3ccccc3F)ncc2Cl)cc1 | 2.23 µM (active) | –
23 | COc1cccc(/C=N/Nc2nc(Nc3ccccc3)nc(-n3nc(C)cc3C)n2)c1O | 11.2 µM (active) | –
24 | COc1cccc(N2CCN(S(=O)(=O)c3ccc(-n4cnnn4)cc3)CC2)c1 | – | -18.1%
25 | CCCCOC(=O)Cn1c2ccc(OC)cc2c2nc3ccccc3nc21 | 14.1 µM (active) | –
26 | COc1ccc(NC(=O)CSc2nc3c(oc4ccccc43)c(=O)n2Cc2ccco2)cc1Cl | 7.05 µM (active) | –
27 | COCCNC(=S)N/N=C(\C)c1ccccc1O | – | -4.12%
28 | Cc1ccc(/C=[N+](\[O-])c2ccc(N(C)C)cc2)c2nsnc12 | 9.96 µM (active) | –
29 | O=[N+]([O-])/C(C=Nc1ccccc1O)=C\Nc1ccccc1O | 28.1 µM (active) | –
30 | CC1=NN(c2nc3ccccc3[nH]2)C(=O)C1Cc1ccccc1 (stereo unspecified) | 7.05 µM (active) | –
31 | Cc1ccc(C(C)C)c(OCc2ccc(C(=O)N/N=C/c3cccc(O)c3O)cc2)c1 | 14.1 µM (active) | –

Source: PubChem BioAssay AID493066 (National Center for Advancing Translational Sciences (NCATS), 2011)
